PAX8 reporter: inhibitors of PAX8 transcriptional activity in RMG-I cells. AID 652154. 1.2% of 360,000 active. RMG-I TPO-luciferase reporter, SteadyGlo, 24 h. inhibition, % at 12.6 µM;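 active = mean replicate inhibition at least 60% with every replicate also reaching 60%; inconclusive = only one of the two criteria is met; inactive = mean below 60% and not all replicates reaching 60%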;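 note: luciferase light reporting Pax8 driven TPO promoter activity; plate controls were median of neutral control wells for no effect and mitoxantrone controls for full effect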
TWEAK Fn14 block: blocks TWEAK-Fn14 interaction in a reporter cell assay. inhibition, % at 10 µM. AID 1159606. TWEAK-stimulated Fn14 reporter cells, luciferase luminescence, 8 h. 2% of 360,000 active; in the data active = inhibition above about 50%
TROY signal inh: inhibitors of TROY-dependent NF-kB signaling; 0.98% of 360,000 active; Q293 LMP1-TROYcd NF-kB luciferase reporter, 4 h; AID 1347056; inhibition, % at 10 µM;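 active = compounds whose plate-normalised and pattern-corrected inhibition of the luciferase reporter signal at the single screening dose is 50% or more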
LGR2 antag: blocks bursicon-induced cAMP signaling via Drosophila LGR2; AID 720647; 0.35% of 380,000 active; inhibition, % at 9.99 µM; HEK293 LGR2, CRE-luciferase, bursicon-stimulated, 4 h;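 active = drop in luminescence signal, shown as inhibition above about 50% in the replicate tests, limit read from the data, passing the limit was not always enough; inconclusive = probably only some replicates passing the limit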;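 note: agonist challenge used bursicon conditioned medium at about half maximal strength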
EWS-Fli inh: inhibitors of EWS/Fli oncoprotein transcriptional activity; A673 NR0B1-luciferase reporter, viability-normalised; inhibition, % at 12.6 µM; 0.67% of 350,000 active; AID 651661;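 active = mean inhibition of at least 50% after viability correction, with every replicate also passing that limit; inconclusive = mean reaches 50% but only one of two replicates passes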;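 note: firefly luciferase signal divided by Alamar Blue viability fluorescence both relative to DMSO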
An asterisk follows results filed as active; ? = inconclusive; · = not tested or not shown. The list is not random: actives were taken first. Their share in the collection is about 2.8%.

SMILES	PAX8 reporter	TWEAK Fn14 block	TROY signal inh	LGR2 antag	EWS-Fli inh
CCCC#Cc1cnc2c(c1)C(=O)N([C@@H](C)CO)C[C@H](C)[C@H](CN(C)S(=O)(=O)c1cn(C)cn1)O2	-9	·	·	-9	-10
CCCNC(=O)N(C)C[C@H]1Oc2cc(-c3cccnc3)ccc2S(=O)(=O)N([C@@H](C)CO)C[C@H]1C	·	·	·	5	-13
C[C@H]1CN([C@@H](C)CO)S(=O)(=O)c2ccc(C#CC3CC3)cc2O[C@@H]1CN(C)Cc1ccccc1F	·	·	·	22	24
CC(=O)N(C)c1ccc(N=Nc2c(C)[nH]n(-c3ccccc3)c2=O)cc1	20	26	-5	9	-2
C[C@H]1CN([C@@H](C)CO)C(=O)Cc2cc(NC(=O)NC3CCCCC3)ccc2O[C@@H]1CN(C)C(=O)Nc1ccc(F)cc1	-28	·	·	12	11
COc1cc(OC)nc(Nc2nc(C(N)Cc3ccc(C(F)(F)F)cc3)cs2)n1 (configuration not stated)	21	-28	-5	31*	40
C[C@@H]1CN([C@H](C)CO)C(=O)c2cc(NC(=O)Nc3ccc(C(F)(F)F)cc3)ccc2O[C@@H](C)CCCCO[C@H]1CN(C)Cc1ccccc1	113*	·	·	9	77*
Cc1ccc(S(=O)(=O)CC(CN2CCCCC2)N2CCCCC2)cc1 (configuration not stated)	90*	13	-12	39	-15
CO[C@@H]1CN(C)C(=O)c2cc(NC(=O)C3CC3)ccc2OC[C@H](C)N(CCc2ccccc2)C[C@H]1C	20	·	·	1	2
O=C(Nc1ccc(C(F)(F)F)cc1)N1C[C@@H]2N[C@H](C1)C2c1ccc(-c2ccccc2)cc1 (some centres not stated)	108*	·	·	18	-9
C=CCn1cc(/C=C/c2cc[n+](C)cc2)c2ccccc21	93*	17	9	15	25
CC(C1CC1)N(Cc1ccccc1)C(=S)Nc1ccccc1Cl (configuration not stated)	7	7	86*	-16	7
COc1ccc(S(=O)(=O)Nc2ccc3c(c2)C(=O)N([C@H](C)CO)C[C@@H](C)[C@H](CN(C)Cc2ccc(C(F)(F)F)cc2)OCCCC[C@H](C)O3)cc1	26	·	·	16	32
CC(C)CC(=O)NCCNC(=O)c1cc(OCC(F)(F)F)ccc1OCC(F)(F)F	·	76*	·	·	·
Cc1ccccc1-c1cc2c(nn1)-c1ccccc1C2=O	·	46	85*	·	·
CCN1[C@@H]2Cn3c(ccc(C4=CCCCC4)c3=O)[C@H]1[C@@H](C(=O)NCCOC)[C@@H]2CO	·	·	·	-18	2
C[C@H](NC(=O)C[C@H]1CC[C@H]2[C@@H](COc3ccc(NC(=O)C4CCOCC4)cc3C(=O)N2C)O1)c1ccccc1	-3	·	·	-15	-9
CC=Cc1ccc2n(c1=O)C[C@@H]1[C@@H](CO)[C@H](C(=O)NCCC)N(Cc3cccnc3)[C@H]21 (mixture of isomers)	·	·	·	-2	7
O=C(Nc1ccccc1)C(=O)Nc1ccccn1	·	62*	46	65*	·
c1nc(NCc2ccc3c(c2)OCO3)c2cc(-c3ccoc3)ccc2n1	-29	83*	27	?	-36
COc1ccc(CNC(=O)c2sc(=O)n(Cc3ccc(-c4ccccc4)cc3)c2C)cc1OC	27	61*	41	10	16
CC(C)NC(=O)c1cc(C(=O)c2cc(Cl)ccc2O)coc1=N	·	69*	21	·	·
O=C(Nc1ccc(Cl)cc1)Nc1nnc(CSc2ccc(Cl)cc2)s1	-6	64*	-1	0	4
O=C(OCC12CC3CC(CC(C3)C1)C2)c1ccc(NCc2cc(O)ccc2O)cc1	52	103*	-6	6	56*
CCOc1cc(CNc2ccc(N3CCCC3)cc2)cc(Cl)c1OC	8	59*	32	·	-13
SMILES	PAX8 reporter	TWEAK Fn14 block	TROY signal inh	LGR2 antag	EWS-Fli inh
C[C@@H]1CN([C@@H](C)CO)C(=O)c2cc(NS(C)(=O)=O)ccc2O[C@@H](C)CCCCO[C@H]1CN(C)C(=O)c1ccccc1	-14	·	·	-6	4
CN(C[C@H]1N[C@@H](CO)[C@@H]1c1ccc(C2=CCCC2)cc1)C(=O)c1ccncc1	81*	·	·	-11	42
Cc1cc(N/N=C/c2ccc(O)cc2O)nc(-c2ccccc2O)n1	·	65*	20	·	·
C[C@@H]1CCCCO[C@@H](CN(C)Cc2ccc(C(F)(F)F)cc2)[C@H](C)CN([C@H](C)CO)C(=O)c2cc(NS(=O)(=O)c3ccc(Cl)cc3)ccc2O1	103*	·	·	18	26
C[C@H](CO)N1C[C@H](C)[C@@H](CN(C)C(=O)Nc2ccc(C(F)(F)F)cc2)OCCCC[C@H](C)Oc2ccc(NS(=O)(=O)c3ccc(F)cc3)cc2C1=O	?	·	·	4	-3
CCc1ccc(/C=C2\SC(=S)N(CCCC(=O)Nc3ccccc3C(=O)O)C2=O)cc1	-14	33	75*	30	·
CC(C)(C)OC(=O)N/N=C\c1ccc([N+](=O)[O-])s1	-18	91*	66*	-14	-23
COC(=O)C1=CN(c2ccc(OC)cc2)C(N)=C(C#N)C1c1ccc(OC)cc1 (configuration not stated)	6	·	·	-16	-1
O=C(CNC(=O)c1ccco1)N=Nc1c(O)n(CCc2ccccc2)c2ccccc12	26	31	30	18	56*
CNC(=O)CSc1nc2cc(S(=O)(=O)Nc3ccccc3OC)ccc2o1	-2	39	15	2	-21
Oc1cccc(/C=N/NC(=S)Nc2cccnc2)c1O	-13	3	-51	0	·
COc1ccccc1C#Cc1ccc2c(c1)O[C@@H](CN(C)Cc1ccccc1)[C@@H](C)CN([C@@H](C)CO)S2(=O)=O	·	·	·	-4	12
Cc1nc(SCC(=O)N2CCOCC2)c2c(C)c(C)sc2n1	2	1	-40	7	-4
COc1ccc2[nH]c3c(N4CCc5ccccc5C4)ncnc3c2c1	20	92*	69*	79*	-3
C[C@@H]1CN([C@@H](C)CO)C(=O)c2cc(NC(=O)c3ccccc3)ccc2O[C@@H](C)CCCCO[C@H]1CN(C)S(=O)(=O)c1cn(C)cn1	-31	·	·	3	·
Cc1ccc(S(=O)(=O)N(C)C[C@@H]2OCCCC[C@@H](C)Oc3ccc(NS(=O)(=O)c4ccc(F)cc4)cc3C(=O)N([C@H](C)CO)C[C@@H]2C)cc1	-24	·	·	-3	-12
O=C(NC1CC1)c1cccc(NC(=O)C2CCN(S(=O)(=O)c3cccc(C(F)(F)F)c3)CC2)c1	9	8	19	1	5
COc1cccc(-c2cnc3c(c2)C(=O)N([C@H](C)CO)C[C@@H](C)[C@@H](CN(C)C(=O)Nc2c(C)noc2C)O3)c1	·	·	·	14	-6
Cc1ccc(C(=O)CSc2nnc3c4ccccc4nc(C(C)(C)C)n23)cc1	3	13	52*	13	42
CC(=O)N1[C@@H]2c3cccc(=O)n3C[C@@H]2[C@@H](CO)[C@@H]1C(=O)N[C@H](C)c1ccccc1	-10	·	·	-5	-10
Cc1nn(-c2ccccc2)c(C)c1/C=N/NC(=O)c1cc(-c2ccc(Cl)s2)[nH]n1	16	59*	13	·	·
